Source: the supplement of paper PMC10849652
Of roughly 8,800 targets only a part is listed; those with a hit were picked by preference. About 0.5% of all pairs of compound and target were hits.

Columns and labels:
Test in all cases: log2 fold change, soluble protein after heating vs DMSO (PISA); higher = thermal stabilisation; K562 lysate, 10 uM; active = over 0.2 and 3.5 SD of the protein, either way, in both replicates (recomputed)
[1] = compound: C1=CC=C(C=C1)[C@H](COC2=CC3=C(C=C2)NC(=O)N3)NC(=O)C4=CC=CN(C4=O)CC5=CC(=C(C=C5)F)F
Outline: (§1)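 To prepare the extract, K562 pellets were dounce-homogenised in PBS pH 7.4 with 1 mM MgCl2, giving crude material at 1 mg/mL protein. This was treated with 10 μM compound for 30 min, then heated in aliquots for 3 min over 48°C-58°C before pooling and addition of NP-40 to 0.5% at 4°C. Centrifugation at 21,000xg for 90 min left soluble protein in the supernatant, which TMTpro 16plex LC-MS/MS quantified with equalised channel sums. Results are log-two fold changes in thermal stability compared with solvent controls, from duplicates.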

[2] = compound: CC1=C(SC2=C1C(=N[C@H](C3=NN=C(N32)C)CC(=O)N)C4=CC=C(C=C4)Cl)C
Outline: as §1

[3] = compound: CC1=C2C(=CC=C1)N=C(N(C2=O)C3=CC=CC=C3C)CN4C=NC5=C(N=CN=C54)N
Outline: as §1

[4] = compound: Cc1sc2c(c1C)C(c1ccc(Cl)cc1)=N[C@@H](CC(=O)OC(C)(C)C)c1nnc(C)n1-2
Outline: as §1

[5] = compound: c1ccc([C@@H]2C[C@H]2NC2CCNCC2)cc1
Outline: as §1

Measured: log2 fold change

PES1 (UniProt O00541)
UniProt O00541, sequence (O00541 whole entry, looked up): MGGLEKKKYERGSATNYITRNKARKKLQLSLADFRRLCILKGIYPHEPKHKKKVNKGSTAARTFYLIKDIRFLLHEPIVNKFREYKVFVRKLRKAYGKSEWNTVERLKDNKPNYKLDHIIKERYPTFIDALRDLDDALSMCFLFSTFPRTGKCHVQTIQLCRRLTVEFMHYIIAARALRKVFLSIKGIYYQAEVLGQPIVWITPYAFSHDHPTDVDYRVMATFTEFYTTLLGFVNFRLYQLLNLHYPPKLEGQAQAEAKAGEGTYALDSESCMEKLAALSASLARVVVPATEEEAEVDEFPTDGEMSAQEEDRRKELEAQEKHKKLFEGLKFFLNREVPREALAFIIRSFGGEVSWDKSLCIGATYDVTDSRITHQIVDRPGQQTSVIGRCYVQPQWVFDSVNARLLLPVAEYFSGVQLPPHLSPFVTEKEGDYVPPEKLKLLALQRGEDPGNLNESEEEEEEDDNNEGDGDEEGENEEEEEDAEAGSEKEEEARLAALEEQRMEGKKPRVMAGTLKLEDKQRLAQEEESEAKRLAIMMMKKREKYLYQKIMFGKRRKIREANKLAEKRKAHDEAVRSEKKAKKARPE
inactive: [1] 0.027 | [2] 0.016 | [3] 0.019 | [4] 0.016 | [5] 0.02

PTPN2 (UniProt P17706)
UniProt P17706, sequence (P17706 whole entry, looked up): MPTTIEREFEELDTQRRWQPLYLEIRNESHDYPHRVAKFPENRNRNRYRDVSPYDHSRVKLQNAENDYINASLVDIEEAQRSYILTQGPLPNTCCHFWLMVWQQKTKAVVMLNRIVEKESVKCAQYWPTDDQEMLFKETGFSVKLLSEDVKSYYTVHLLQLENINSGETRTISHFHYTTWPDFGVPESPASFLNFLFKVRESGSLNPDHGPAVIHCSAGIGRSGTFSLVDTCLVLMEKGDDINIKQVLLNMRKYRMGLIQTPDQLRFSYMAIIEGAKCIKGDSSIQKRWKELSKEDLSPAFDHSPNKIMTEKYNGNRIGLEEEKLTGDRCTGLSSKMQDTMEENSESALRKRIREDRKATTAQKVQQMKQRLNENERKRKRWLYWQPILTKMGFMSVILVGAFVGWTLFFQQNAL
inactive: [1] -0.031 | [2] 0.017 | [3] 0.023 | [4] 0.007 | [5] 0.012

PFN1 (UniProt P07737)
UniProt P07737, sequence (P07737 whole entry, looked up): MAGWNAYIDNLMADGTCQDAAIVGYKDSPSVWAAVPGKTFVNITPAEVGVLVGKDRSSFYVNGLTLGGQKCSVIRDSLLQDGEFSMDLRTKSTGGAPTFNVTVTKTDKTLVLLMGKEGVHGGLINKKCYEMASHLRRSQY
inactive: [1] -0.004 | [2] 0.009 | [3] 0 | [4] -0.004 | [5] -0.007

PITRM1 isoform 2 (UniProt Q5JRX3)
UniProt Q5JRX3, sequence (Q5JRX3 whole entry, looked up): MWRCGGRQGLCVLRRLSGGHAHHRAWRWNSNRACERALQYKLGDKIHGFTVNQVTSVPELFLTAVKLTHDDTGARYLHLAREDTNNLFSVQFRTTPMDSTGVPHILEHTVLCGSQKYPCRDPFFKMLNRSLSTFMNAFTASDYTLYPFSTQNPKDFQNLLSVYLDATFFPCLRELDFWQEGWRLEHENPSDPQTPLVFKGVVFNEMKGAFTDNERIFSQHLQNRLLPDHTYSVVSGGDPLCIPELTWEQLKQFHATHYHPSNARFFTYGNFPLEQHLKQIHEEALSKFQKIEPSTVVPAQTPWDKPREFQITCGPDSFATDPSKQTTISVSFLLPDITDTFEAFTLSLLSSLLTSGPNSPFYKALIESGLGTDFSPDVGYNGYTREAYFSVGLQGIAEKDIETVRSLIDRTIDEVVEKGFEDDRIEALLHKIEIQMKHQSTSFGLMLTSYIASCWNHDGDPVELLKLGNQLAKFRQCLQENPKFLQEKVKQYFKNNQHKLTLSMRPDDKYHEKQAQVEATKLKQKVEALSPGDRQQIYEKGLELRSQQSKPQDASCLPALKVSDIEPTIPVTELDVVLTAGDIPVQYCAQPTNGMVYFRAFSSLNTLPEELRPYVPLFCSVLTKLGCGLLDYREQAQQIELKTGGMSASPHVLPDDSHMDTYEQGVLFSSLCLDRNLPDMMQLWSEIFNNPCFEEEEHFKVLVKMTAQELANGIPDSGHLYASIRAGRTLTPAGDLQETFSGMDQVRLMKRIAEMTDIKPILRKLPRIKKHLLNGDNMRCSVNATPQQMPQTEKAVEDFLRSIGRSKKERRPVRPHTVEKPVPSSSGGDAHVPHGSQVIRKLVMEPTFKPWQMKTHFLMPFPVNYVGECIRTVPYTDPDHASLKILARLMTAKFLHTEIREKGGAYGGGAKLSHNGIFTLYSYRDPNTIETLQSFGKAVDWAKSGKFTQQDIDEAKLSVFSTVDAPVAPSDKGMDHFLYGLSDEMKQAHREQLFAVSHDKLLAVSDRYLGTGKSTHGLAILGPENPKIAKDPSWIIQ
inactive: [1] 0.158 | [2] -0.193 | [3] 0.005 | [4] 0.04 | [5] 0.01

PPP1R12B isoform 6 (UniProt O60237)
inactive: [1] 0.043 | [2] 0.033 | [3] 0.088 | [4] -0.145

PTP4A1 (UniProt Q93096)
UniProt Q93096, sequence (Q93096 whole entry, looked up): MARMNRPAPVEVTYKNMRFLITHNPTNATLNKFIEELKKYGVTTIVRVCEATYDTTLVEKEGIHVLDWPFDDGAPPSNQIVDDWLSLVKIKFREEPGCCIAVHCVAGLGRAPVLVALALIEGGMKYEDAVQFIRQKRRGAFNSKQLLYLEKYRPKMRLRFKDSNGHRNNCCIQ
inactive: [1] 0.047 | [2] 0.006 | [3] 0.012 | [4] -0.01 | [5] 0.041

PHC1 (UniProt P78364)
UniProt P78364, sequence (P78364 whole entry, looked up): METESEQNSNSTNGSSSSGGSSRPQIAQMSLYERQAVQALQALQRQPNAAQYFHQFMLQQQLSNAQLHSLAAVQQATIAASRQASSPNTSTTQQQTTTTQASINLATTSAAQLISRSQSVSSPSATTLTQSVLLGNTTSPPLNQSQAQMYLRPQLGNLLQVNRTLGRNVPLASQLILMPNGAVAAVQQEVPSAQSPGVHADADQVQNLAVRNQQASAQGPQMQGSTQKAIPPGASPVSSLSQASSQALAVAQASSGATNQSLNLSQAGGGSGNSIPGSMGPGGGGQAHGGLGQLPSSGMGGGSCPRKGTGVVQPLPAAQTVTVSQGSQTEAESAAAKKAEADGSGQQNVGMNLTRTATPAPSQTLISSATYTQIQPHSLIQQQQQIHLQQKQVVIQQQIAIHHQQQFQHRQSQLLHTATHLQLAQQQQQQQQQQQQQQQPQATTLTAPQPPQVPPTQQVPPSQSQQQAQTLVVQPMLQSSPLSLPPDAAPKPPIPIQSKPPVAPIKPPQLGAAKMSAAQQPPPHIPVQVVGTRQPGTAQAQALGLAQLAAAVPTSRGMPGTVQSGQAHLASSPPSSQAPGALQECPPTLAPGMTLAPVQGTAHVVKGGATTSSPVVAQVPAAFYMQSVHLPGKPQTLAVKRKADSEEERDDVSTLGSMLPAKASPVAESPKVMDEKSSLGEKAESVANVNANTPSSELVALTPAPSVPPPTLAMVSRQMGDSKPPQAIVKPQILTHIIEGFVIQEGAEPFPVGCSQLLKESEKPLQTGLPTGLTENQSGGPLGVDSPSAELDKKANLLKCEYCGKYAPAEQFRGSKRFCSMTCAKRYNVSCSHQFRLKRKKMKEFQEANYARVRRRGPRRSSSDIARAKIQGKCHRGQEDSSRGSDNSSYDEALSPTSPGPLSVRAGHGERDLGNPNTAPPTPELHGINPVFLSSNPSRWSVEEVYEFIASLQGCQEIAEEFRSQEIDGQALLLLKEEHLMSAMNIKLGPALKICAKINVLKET
inactive: [1] 0.025 | [2] 0.001 | [3] 0.041 | [4] -0.049

PPP2R5B (UniProt Q15173)
UniProt Q15173, sequence (Q15173 whole entry, looked up): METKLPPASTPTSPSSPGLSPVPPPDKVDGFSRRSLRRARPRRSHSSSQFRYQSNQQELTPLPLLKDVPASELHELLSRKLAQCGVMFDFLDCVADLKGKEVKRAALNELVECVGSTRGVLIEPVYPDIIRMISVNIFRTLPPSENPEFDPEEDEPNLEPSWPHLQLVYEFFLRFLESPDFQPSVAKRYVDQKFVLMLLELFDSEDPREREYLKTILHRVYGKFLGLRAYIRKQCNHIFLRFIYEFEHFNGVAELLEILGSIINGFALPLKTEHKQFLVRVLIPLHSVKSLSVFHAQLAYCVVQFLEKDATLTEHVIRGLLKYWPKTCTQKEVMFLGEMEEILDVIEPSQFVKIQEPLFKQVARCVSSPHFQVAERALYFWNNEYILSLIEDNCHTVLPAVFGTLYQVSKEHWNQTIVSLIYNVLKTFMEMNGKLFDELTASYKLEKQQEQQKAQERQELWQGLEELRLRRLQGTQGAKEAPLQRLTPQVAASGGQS
inactive: [1] -0.08 | [2] -0.037 | [3] -0.024 | [4] -0.006 | [5] 0.066

PHF14 (UniProt O94880)
UniProt O94880, sequence (O94880 whole entry, looked up): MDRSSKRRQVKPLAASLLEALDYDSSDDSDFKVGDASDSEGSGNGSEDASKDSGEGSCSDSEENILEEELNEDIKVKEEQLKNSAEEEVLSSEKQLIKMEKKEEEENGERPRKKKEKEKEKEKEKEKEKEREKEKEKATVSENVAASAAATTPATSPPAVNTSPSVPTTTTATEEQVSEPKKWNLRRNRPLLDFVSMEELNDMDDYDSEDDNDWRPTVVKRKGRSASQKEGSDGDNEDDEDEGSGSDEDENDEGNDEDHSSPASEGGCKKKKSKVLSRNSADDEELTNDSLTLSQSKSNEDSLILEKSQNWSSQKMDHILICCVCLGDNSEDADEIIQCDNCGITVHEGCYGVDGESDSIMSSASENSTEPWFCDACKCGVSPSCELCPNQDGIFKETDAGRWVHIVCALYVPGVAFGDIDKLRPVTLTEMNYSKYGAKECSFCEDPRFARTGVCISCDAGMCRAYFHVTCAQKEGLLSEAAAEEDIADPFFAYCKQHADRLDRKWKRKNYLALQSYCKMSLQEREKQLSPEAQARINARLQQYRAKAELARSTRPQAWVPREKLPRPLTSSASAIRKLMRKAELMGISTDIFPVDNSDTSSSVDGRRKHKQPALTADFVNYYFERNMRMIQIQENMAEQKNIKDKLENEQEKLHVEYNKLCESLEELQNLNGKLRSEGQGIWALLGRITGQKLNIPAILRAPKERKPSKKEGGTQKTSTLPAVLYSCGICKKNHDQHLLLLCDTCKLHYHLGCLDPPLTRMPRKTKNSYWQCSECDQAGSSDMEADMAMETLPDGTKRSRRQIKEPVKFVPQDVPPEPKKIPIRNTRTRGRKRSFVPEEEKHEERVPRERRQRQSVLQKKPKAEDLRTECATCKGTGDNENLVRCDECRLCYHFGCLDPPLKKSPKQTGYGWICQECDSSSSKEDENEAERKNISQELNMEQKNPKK
inactive: [1] 0.048 | [2] 0.025 | [3] -0.038 | [4] 0.019

PLXNB2 (UniProt O15031)
inactive: [1] -0.034 | [2] 0.037 | [3] 0.014 | [4] 0.004 | [5] -0.024
